# Screening data: PubChem BioAssay, National Center for Advancing Translational Sciences (NCATS)
# Rows were chosen to be rich in hits. Some 2.5% of all compounds tested hit in one or more screens of this group.
# Cruzain inh Det: blocks cruzain activity in presence of Triton detergent; actives 0.43% (n = 200,000); Potency, µM, for the others: max response, negative = inhibition, hits mostly inhibitors; AID 1478; P25779; purified cruzain, Z-FR-AMC fluorescence, 0.01% Triton;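 further: plate controls were neutral wells for no effect and buffer without enzyme for full effect; nearly all actives have a fitted effect of over 40% in size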
# Target sequence (P25779 123-467 limits assumed): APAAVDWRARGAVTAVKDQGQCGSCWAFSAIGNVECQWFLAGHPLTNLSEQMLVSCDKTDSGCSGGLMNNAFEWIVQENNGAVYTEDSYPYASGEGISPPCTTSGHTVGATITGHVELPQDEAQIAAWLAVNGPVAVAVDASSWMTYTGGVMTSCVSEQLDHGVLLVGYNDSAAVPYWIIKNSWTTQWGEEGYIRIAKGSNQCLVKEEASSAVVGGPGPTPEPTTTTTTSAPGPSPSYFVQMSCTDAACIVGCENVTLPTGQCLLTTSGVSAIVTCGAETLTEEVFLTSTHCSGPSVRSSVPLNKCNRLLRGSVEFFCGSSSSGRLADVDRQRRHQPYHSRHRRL
#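 In this qHTS format, compounds are incubated with 1.5 nM cruzain for 15 min at room temperature before 2 uM Z-FR-AMC is added. Release of AMC is followed at 360/450 nm, and progress is taken as the 60 s fluorescence difference.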
# Cruzain inh noDet: cruzain (T. cruzi) inhibition without detergent. purified cruzain, Z-FR-AMC fluorescence, no detergent. Potency, µM, without a hit: max response, negative = inhibition, actives largely listed as inhibitors. actives 2.3% (n = 200,000). AID 1476;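 further: plate controls were enzyme without inhibitor for no effect and buffer without enzyme for full effect; nearly all actives have a fitted effect of over 40% in size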
#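 Detergent-free condition (0.00005% Triton X-100) in acetate buffer pH 5.5 with DTT. 1.5 nM enzyme and compound were pre-mixed 15 min, then 2 uM Z-FR-AMC substrate added; reaction progress from fluorescence change between first and third reads (60 s).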
# Numbers without * were called inactive; ? = inconclusive. The call rests on the fitted dose curve; in most records, active means well fitted curve in the direction sought with a large enough effect; inconclusive means small, poorly fitted or top-dose-only effect, or another doubt; inactive means no such curve, though single readings can be large; an effect the other way counts as inactive or inconclusive. Potency means the concentration at half of the fitted maximal effect.
SMILES,Cruzain inh Det,Cruzain inh noDet
Nc1ccc(-c2nc3ccc(N)cc3o2)cc1,20µM*,15.8µM*
Cc1nc(NC(=O)c2ccc(-c3cc4ccccc4oc3=O)cc2)ccc1Br,-0.9%,?
CNCCCCc1cnc(C)c2[nH]c3ccccc3c12,-13.9%,-15.9%
O=c1cc(CF)[nH]c(=S)[nH]1,0.3%,1.8%
Cc1ccc(S(=O)(=O)N(C(=O)c2ccncc2)c2ccc3oc4c(c3c2)CCCC4)cc1[N+](=O)[O-],0.6%,12.6µM*
CN(Cc1ccco1)c1ccnc(-c2ccccc2C(F)(F)F)n1,0.5%,1.9%
COc1ccc(-c2cnc(C)o2)cc1S(=O)(=O)Nc1ccc(F)cc1F,-5.5%,-17.2%
Cc1ccc2onc(CNC(=O)N3CCN(c4cccc(C)c4C)CC3)c2c1,-9.4%,7.8%
Cc1cccc(C)c1OCC(=O)N/N=C/c1cccn1C,-5.8%,-9.4%
COc1ccc(C(=O)Nc2ccc(C(=O)OCC(=O)c3ccccc3)cc2)cc1,2.1%,6.31µM*
COc1cc(OC)c(NC(=O)N2CCc3cc(S(=O)(=O)N4CCC(C)CC4)ccc32)cc1Cl,-0.4%,3.2%
COc1ccccc1Nc1nc(-c2sc(NC(=O)CC(C)C)nc2C)cs1,-2.2%,?
O=C(Nc1ccc2[nH]c3c(c2c1)CCCC3)c1ccco1,-10.2%,-16.7%
CCOC(=O)Nc1cc(C)ccc1OC,8.2%,-12.4%
COc1ccc(NC(=O)CCC(=O)c2ccc(-c3ccccc3)cc2)cc1,-1.9%,25.1µM*
O=C(O)c1cc(C(=O)O)nc(C(=O)O)c1,6.9%,5.1%
O=C(CSc1nnc(-c2cccs2)n1-c1cccc(Cl)c1)c1cccc2c1OCCO2,2.0%,25.1µM*
Cc1nn(-c2ccccc2)c(N2CCCC2)c1/C=N/NC(=O)c1cc(-c2cccs2)nc2ccccc12,-4.7%,10µM*
COc1ccccc1C(=O)NCC(c1ccc(N(C)C)cc1)N1CCc2ccccc21 (configuration not stated),-11.2%,?
S=C(NCc1ccc2[nH]c3c(c2c1)CCCC3)Nc1ccccc1,-9.9%,31.6µM*
CCc1ccc(-c2nc(NC(=O)c3ccc(OCC(=O)Nc4ccc(F)cc4)c(OC)c3)sc2C)cc1,-4.8%,3.98µM*
O=C(NCc1cccs1)c1ccc2c(c1)N(Cc1ccccc1Cl)C(=O)c1ccccc1S2,-1.2%,?
Cn1c(=O)c(-c2cccs2)nc2cnc(N3CCNCC3)nc21,-4.8%,4.2%
Cc1[nH]n(C(N)=S)c(=O)c1C(c1ccccc1)C(C#N)C#N (configuration not stated),1.0%,19.7%
CCc1nc2ccccc2n1CCCCOc1ccccc1C,-7.2%,11.9%
SMILES,Cruzain inh Det,Cruzain inh noDet
COc1ccc(OC)c(NC(=O)c2ccc(CN(c3cc(Cl)ccc3C)S(=O)(=O)c3ccccc3)cc2)c1,2.6%,10µM*
CC(C)c1ccc(S(=O)(=O)c2nnn3c2nc(NCCc2ccccc2)c2sccc23)cc1,0.2%,10µM*
COc1ccc(Cl)cc1NC(=O)c1cn(C2CCCC2)c(=O)c2c1c1ccccc1n2C,0.1%,5.5%
CCn1c(SCC(=O)Nc2oc(-c3ccccc3)c(-c3ccccc3)c2C#N)nnc1-c1cc(OC)cc(OC)c1,4.7%,7.94µM*
Cc1cnc(CNc2nc(-c3ccccc3Cl)nc3ccccc23)cn1,-2.6%,3.1%
CCOC(=O)c1cc(C)n(CC2CCC(C(=O)Nc3ccc(Cl)cc3)CC2)c1C (configuration not stated),-6.4%,-5.9%
O=C(Nc1nc2cc(Cl)ccc2s1)C1CCCN(S(=O)(=O)c2cccc3cccnc23)C1 (configuration not stated),-8.2%,25.1µM*
O=C(CSc1nnc2c(n1)[nH]c1ccccc12)OCc1ccccc1,-3.3%,25.1µM*
CC(C)OC(=O)CC(=O)CSc1nc(-c2ccc(F)cc2)cc(-c2ccccc2)c1C#N,-4.6%,-5.7%
O=C(NC1CCCCC1)N1CCCC(c2nc3ccccc3[nH]2)C1 (configuration not stated),?,5.01µM*
O=C1CS(=O)(=O)C2(C(=O)N(Cc3cccc(F)c3)c3ccccc32)N1c1ccccc1 (configuration not stated),-6.0%,10µM*
O=C(c1cc2c(ccc3ccccc32)oc1=O)N1CCCC1,-26.8%,?
CCOc1ccc(-n2cc(-c3ccccc3)c3c(N4CCN(c5ccccc5OC)CC4)ncnc32)cc1,-0.1%,-0.7%
O=C(NCc1ccccc1)c1cnc(N2CCCCC2)c2ccccc12,-5.8%,-11.1%
COc1ccc(-c2nc3cnc(N4CCN(C)CC4)nc3n(CCc3ccccc3)c2=O)cc1,-6.2%,7.3%
NC(=O)/N=C(\N)NC(=O)c1ccccc1,-1.4%,5.7%
Cc1cc(C(=O)CSc2nnnn2-c2ccc(O)cc2)c(C)n1Cc1ccc2c(c1)OCO2,-0.5%,15.8µM*
CC12CC[C@@H]3c4ccc(OP(=O)(O)O)cc4CCC3C1CCC2=O (some centres not stated),11.2%,3.5%
Cc1ccc(S(=O)(=O)c2nnn3c2nc(NCc2ccc4c(c2)OCO4)c2sccc23)cc1,-5.9%,9.3%
COc1ccccc1C(=O)c1c(N)c(-c2nc(-c3ccccc3)cs2)c2ccccn12,-5.0%,10µM*
COc1ccc(N2C(=O)CCSC23C(=O)N(Cc2ccc(F)cc2)c2ccccc23)cc1 (configuration not stated),-3.8%,6.5%
Cc1ccc2nc(N(Cc3cccnc3)C(=O)c3ccco3)sc2c1,1.1%,?
CN1C(=O)c2ccccc2Sc2ccc(NC(=O)COc3ccc(F)cc3)cc21,-3.7%,-9.0%
[CH3][Hg][Cl],4.3%,3.6%
O=C(O)CSc1nnc(-c2cccs2)n1-c1ccc(Cl)cc1,-2.1%,-8.1%
SMILES,Cruzain inh Det,Cruzain inh noDet
O=C(NC1CCCc2ccccc21)c1cccc(S(=O)(=O)N2CCN(c3ccccc3)CC2)c1 (configuration not stated),-2.0%,?
COc1cc(C2C=C(C34CC5CC(CC(C5)C3)C4)NC(=S)N2)cc(OC)c1OC (configuration not stated),1.2%,?
CN1CCN(c2oc(/C=C/c3ccc(F)cc3)nc2C#N)CC1,25.1µM*,25.1µM*
Cc1ccc2ncc(C(=O)c3ccc(C)c(C)c3)c(S(=O)(=O)c3ccc(F)cc3)c2c1,-6.2%,?
O=C(Nc1ccc(N2CCOCC2)c(Cl)c1)c1cc2ccccc2o1,-7.5%,3.8%
Cc1ccc2cccc(S(=O)(=O)N3CCN(c4cccc(Cl)c4)CC3)c2n1,-0.5%,-2.3%
Oc1c(Br)cc(Br)cc1CN1CCN(Cc2ccccc2)CC1,-2.1%,1.6%
Cc1cc(C)n(Cc2ccc(Cl)cc2Cl)c(=O)c1S(=O)(=O)c1ccccc1,-8.8%,-14.4%
O=C(CCN1C(=O)c2ccccc2Sc2ncccc21)Nc1ccc(F)cc1,-1.5%,-16.6%
COC(=O)Cc1nnc(NC(=O)c2ccccc2)s1,-2.3%,-7.7%
CC1CCN(S(=O)(=O)c2ccc3c(c2)N(CC(=O)NCCN(C)C)C(=O)CS3)CC1,-0.3%,0.7%
O=C(Nc1ccc(Cl)cc1)c1ccc2c(c1)N(Cc1ccccc1)CCS2,-11.3%,31.6µM*
CCn1c(CCNC(=O)c2ccc(OC)c(OC)c2)nc2ccccc21,-3.1%,-0.7%
Cc1ccc(-c2nnn(CC(=O)N3CCN(c4nc5ccccc5s4)CC3)n2)cc1,12.1%,10µM*
Cc1cc(-c2nc3cccnc3s2)ccc1NS(=O)(=O)c1ccc2c(c1)OCCO2,-4.4%,?
